PubChem BioAssay AID624330 (Southern Research Specialized Biocontainment Screening …, 2012)
Hit rate of the full screen: of about 340,000 compounds, about 2,100 (0.62%) were called active.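 The calls were made as follows: active = first-screen hits whose inhibition reached a set limit at any dose in the follow-up dose series; inconclusive = inhibition above the set first-screen limit but never retested; inactive = the rest.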 These entries were drawn from the full list. Measured potencies and affinities stand elsewhere.

Biological target: Rac GTPase-activating protein 1 (Homo sapiens) (UniProt Q9H0H5)
Sequence (Q9H0H5 whole entry, looked up): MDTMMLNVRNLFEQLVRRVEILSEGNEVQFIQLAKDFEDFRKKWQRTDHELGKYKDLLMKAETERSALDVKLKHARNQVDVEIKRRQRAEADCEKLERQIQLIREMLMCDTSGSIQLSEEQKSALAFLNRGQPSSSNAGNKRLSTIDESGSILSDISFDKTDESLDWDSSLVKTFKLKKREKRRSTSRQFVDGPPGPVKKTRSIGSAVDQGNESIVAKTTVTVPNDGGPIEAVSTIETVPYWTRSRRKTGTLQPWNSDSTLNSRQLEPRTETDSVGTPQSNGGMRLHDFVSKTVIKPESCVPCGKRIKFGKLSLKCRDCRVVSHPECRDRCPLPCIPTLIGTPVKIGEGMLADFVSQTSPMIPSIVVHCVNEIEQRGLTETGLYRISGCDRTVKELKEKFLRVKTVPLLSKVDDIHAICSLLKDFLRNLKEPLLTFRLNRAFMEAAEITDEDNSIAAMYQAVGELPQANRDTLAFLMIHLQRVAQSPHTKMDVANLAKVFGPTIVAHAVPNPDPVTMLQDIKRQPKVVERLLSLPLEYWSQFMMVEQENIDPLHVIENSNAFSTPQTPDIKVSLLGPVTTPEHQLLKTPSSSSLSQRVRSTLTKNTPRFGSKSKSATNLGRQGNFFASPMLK
Assay: blockers of MgcRacGAP-driven Rac1 GTP hydrolysis – biochemical, ADP Hunter fluorescence, primary and confirmatory, confirmation (AID 624330);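 also: fluorescence reports GDP produced by GAP-driven GTP hydrolysis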
Conditions: MgcRacGAP-stimulated Rac1 GTP hydrolysis, at 30 µM, hits give high values, GST-tagged Rac1 F28L mutant substrate

inhibition, inactive:
CC(NCC(c1ccco1)N1CCCCC1)C(=O)NC1CCCC1 (stereo not drawn) 6.01%
Cc1[nH]ccc(=O)c1OCc1ccc(Cl)cc1 8.17%
CCCSc1nnc2c(n1)OC(c1cccn1C)N(C(C)=O)c1ccccc1-2 (stereo not drawn) 7.61%
Cc1cccc(NC(=O)Nc2cnccn2)c1C 7.34%
COc1cc(C(=O)NC2CCCC2)c(Br)c(OC)c1OC 11.2%
Cc1ccc(C(CNS(=O)(=O)c2ccc(F)cc2)N2CCN(C)CC2)cc1 (stereo not drawn) 3.73%
C#CCOCCOCCOCCNc1nc(N2CCN(C(=O)[C@H]([C@@H](C)O)n3cc(CCCCN)nn3)CC2)nc(N2CCN(C(=O)[C@H](C)n3cc(CCCN=C(N)N)nn3)CC2)n1 6.19%
CCOc1ncccc1C(=O)OCC(=O)c1ccc(OC)c(OC)c1 2%
COc1cccc(CN2CCC(N(CCc3ccccc3)Cc3ccccc3)CC2)c1OC 22.3%
CCCN1CCC(N(CCc2ccccc2)Cc2ccccc2)CC1 -10%
CSc1nnc(-c2ccc(S(=O)(=O)N3CCCCC3)cc2)o1 1%
CCC(C)c1ccccc1NC(=O)C(C)OC(=O)c1ccco1 (stereo not drawn) 1.05%
O=c1c(Cc2c(F)cccc2Cl)c(O)ccn1CC1CCCO1 (stereo not drawn) -2.7%
CCOC(=O)CCc1c(C)nc2cc(-c3ccc(Cl)cc3)[nH]n2c1=O -6.3%
O=C(CCNC(=O)c1ccco1)Nc1ccc(SC(F)F)cc1 -1.92%
COc1ccc(N2CCN(C(=O)CSc3nnnn3C3CC3)CC2)cc1 16.6%
Cc1nnc(SCC(=O)N2CCN(c3ccccc3)CC2)n1C1CC1 5.61%
O=C(CSc1nnnn1C1CC1)N1CCN(c2cccc(Cl)c2)CC1 6.11%
COc1ccc(N2CCN(C(=O)CSc3nnc(C4CC4)n3C3CC3)CC2)cc1 24.3%
C[C@@H]1[C@H]2CCCC[C@H]2CN(C(=O)OC(C)(C)C)[C@@H]1CC(=O)c1ccccc1 12.5%
COc1ccc(CN2CCS(=O)(=O)CC2)cc1OC -1.72%
CCOC(=O)C1CCCN(S(=O)(=O)c2ccc(Cl)nc2)C1 (stereo not drawn) 0.62%
CCC(=O)c1ccccc1OCCN1C(=O)NC(C)(C)C1=O 3.57%
Clc1ccccc1CNCc1ccncc1 -5.2%
Cc1ccc(CNCc2ccccc2Cl)cc1 3.27%
Fc1ccccc1CNCc1ccc2c(c1)OCO2 6.19%
Cc1ccccc1CNCc1ccc2c(c1)OCO2 25.3%
CC1=C(C(=O)NC(C)CCc2ccccc2)C2(CCC(C)CC2)OC1=O (stereo not drawn) 9.85%
O=C(C[n+]1cccc(/C=N/O)c1)N(Cc1ccccc1)Cc1ccccc1 2.39%
COc1ccc(CCNC(=O)CSc2n[nH]c(N)n2)cc1 9.27%
Cc1csc(=O)n1CCC(=O)OCC(=O)Nc1ccc(S(N)(=O)=O)cc1 6.26%
O=C(CCN1C(=O)[C@@H]2Cc3ccccc3CN2C1=O)NCc1ccccc1Cl 13.7%
CCOc1ccc(S(=O)(=O)N2CCCC(C(=O)Nc3ccccc3)C2)cc1 (stereo not drawn) 4.61%
COc1ccccc1/C=C(/C(=O)OCC(=O)Nc1ccccc1C)c1ccccc1 8.5%
COc1cc(CC(=O)OCC(=O)Nc2ccc3c(c2)OCO3)cc(OC)c1OC 12.4%
CCN(c1ccc(NC(=O)COC(=O)CCc2cc(OC)c(OC)c(OC)c2)cc1)C(C)C 14.8%
CCc1ccc(NC(=O)COC(=O)/C(=C/c2ccccc2OC)c2ccccc2)cc1 -0.32%
COc1cc(CC(=O)OCC(=O)Nc2ccc([N+](=O)[O-])cc2)cc(OC)c1OC 13.3%
CCN(CC)S(=O)(=O)c1ccc(NC(=O)COC(=O)CCc2cc(OC)c(OC)c(OC)c2)cc1 1.83%
COc1ccc(NC(C)=O)cc1C 16.4%
COCc1cc(C)n(CC(=O)Nc2ccc(N3CCOCC3)cc2)c(=O)c1C#N 1.03%
Nc1c(C(=O)c2cccs2)oc2ccccc12 6.17%
Cc1ccc(C(=O)OCc2nnc(-c3ccccc3)o2)o1 6.62%
O=c1c2ccccc2[nH]c(=S)n1CCCN1CCOCC1 4.66%
COCCCn1c(=S)[nH]c2c(sc3ccccc32)c1=O 21%
CCN(CC)S(=O)(=O)c1cc(C(=O)OCC(=O)Nc2ccc(-c3nc4ccc(C)cc4s3)cc2)ccc1F 4.33%
CC(=O)Nc1nc2c(s1)CCc1ccccc1-2 8.9%
COc1ccc2c(c1)-c1nc(NC(=O)c3cccs3)sc1CC2 8.83%
Nc1nc2c(s1)COc1ccccc1-2 4.85%
COc1ccc2c(c1)-c1nc(NC(=O)c3ccco3)sc1CC2 8.71%
Cc1ccc(CNc2ccc(N3CCOCC3)c(C(=O)O)c2)s1 6.12%
CCC(=O)N1CCN(c2ccc(NC(=O)COc3ccc(CC)cc3)cc2)CC1 3.4%
CCc1ccc(N2CCN(C(=O)N3CCOCC3)CC2)cc1 7.01%
c1cc(CNc2ccc(N3CCOCC3)cc2)ccn1 13.9%
O=S(=O)(c1ccc(NCc2ccccc2)cc1)N1CCOCC1 5.28%
CC(=O)N1CCN(c2ccc(NC(=O)c3ccc(Cl)cc3)cc2)CC1 4.31%
CC(=O)N1CCN(c2ccc(NCc3ccc(C)s3)cc2)CC1 30.4%
CC(=O)c1ccc(N2CCN(C(=O)Nc3ccc(C(C)C)cc3)CC2)cc1 6.75%
Cc1cc(=O)[nH]c(NN=C2C3CC4CC(C3)CC2C4)n1 -3.7%
CS(=O)(=O)NNC(=O)C1Cc2c(ccc3ccccc23)O1 (stereo not drawn) 8.23%
CC1CCCC(C)N1CCNC(=O)Nc1ccc(Cl)cc1 (stereo not drawn) 6.73%
COc1ccc(NC(=O)C2CCN(C(=O)[C@@H]3Cc4ccccc4CN3)CC2)cc1 -3.28%
O=C(OCc1ccccc1)/C(=C/c1cccc2ccccc12)NC(=O)c1ccccc1 4.32%
N#CC1=C(c2ccc(-c3ccccc3)cc2)COC1=O 7.38%
CCc1ccc(NC2CC(=O)N(c3ccc(OC)cc3OC)C2=O)cc1 (stereo not drawn) 4.67%
CC(C)c1ccc(C(=O)Nc2ccc(N3CCOCC3)cc2)cc1 7.63%
CCc1ccc(NC(=O)N2CCN(c3ccc(F)cc3)CC2)cc1 2.99%
COc1cccc(N2C(=O)CC(Nc3ccc(N4CCOCC4)cc3)C2=O)c1 (stereo not drawn) 20.1%
CC(C)c1ccc(S(=O)(=O)Nc2ccc(N3CCOCC3)cc2)cc1 8.59%
CC(=O)N1CCN(c2ccc(NC(=O)c3ccccc3)cc2)CC1 11.9%
CC(=O)N1CCN(c2ccc(NC(=O)C(c3ccccc3)c3ccccc3)cc2)CC1 3.06%
CC(=O)N1CCN(c2ccc(NC(=O)c3ccc(F)cc3)cc2)CC1 13.2%
O=C(CSc1nnc(-c2cccnc2)o1)Nc1ccc(F)cc1 13.2%
Clc1nc(-c2ccccc2)c2ccccc2n1 10.5%
CC(=O)c1cc(Cc2csc(C(C)=O)c2)cs1 1.28%
CN(C(=O)COC(=O)c1cccs1)c1c(N)n(Cc2ccccc2)c(=O)[nH]c1=O 4.09%
Cc1cc(=O)oc2c3c(cc(OCC(=O)NC(Cc4ccc(Cl)cc4)C(=O)O)c12)OC(C)(C)CC3 (stereo not drawn) 6.3%
O=C(NCc1ccccc1)NC(=O)c1ccncc1 8.08%
O=C1NC(=S)NC1Cc1ccc(O)cc1 (stereo not drawn) 7.3%
CCn1ccnc1CN1CCCCC1C(=O)Nc1ccc(Oc2cccnc2)cc1 (stereo not drawn) 10.9%
O=C1CC(Nc2ccccc2)C(=O)N1Cc1ccccc1 (stereo not drawn) 7.76%
CC(=O)Nc1ccc(NCc2cccs2)cc1 31.6%
CC(=O)N1CCN(c2ccc(NC(=O)c3cccc(C)c3)cc2)CC1 -9.43%
O=C1CC(Nc2ccc(N3CCOCC3)cc2)C(=O)N1CCc1ccccc1 (stereo not drawn) 14.7%
O=C(O)c1ccc(NCc2cccs2)cc1 -0.42%
Cc1cccc(CNc2ccc(S(=O)(=O)N3CCCCC3)cc2)c1 2.94%
CC1CCN(Cc2cc(=O)oc3ccc(C(C)C)cc23)CC1 5.26%
O=S(=O)(N/N=C1\CC(c2ccccc2)Oc2ccccc21)c1ccccc1 (stereo not drawn) -7.41%
COc1ccccc1CNC1CCN(Cc2ccccc2)CC1 -3.78%
Fc1ccc(CNC2CCN(Cc3ccccc3)CC2)cc1 -1.76%
Cc1cc(-c2ccccc2)nc(N/N=C/c2cccnc2)n1 3.86%
Oc1ccc(/C=N/Nc2ccccc2)cc1 12.9%
COc1ccc(/C=N/Nc2nc(C)cc(-c3ccccc3)n2)cc1OC 11.1%
Cc1cc(-c2ccccc2)nc(N/N=C/c2ccccc2F)n1 2.38%
COc1ccc(O)c(/C=N/Nc2nc(C)cc(-c3ccccc3)n2)c1 3.11%
C/C(=N\Nc1nc2ccccc2nc1C)c1ccccc1O -0.02%
Cc1cc(-c2ccccc2)nc(N/N=C/c2ccccc2)n1 4.11%
Cc1cc(-c2ccccc2)nc(N/N=C/c2ccc([N+](=O)[O-])cc2)n1 6.88%
